The record followed here is PubChem BioAssay (Tox21).

The structures appear in SMILES notation. Values joined by “and” are separate entries in the source; they are usually repeats but may differ in a detail not shown here. Identical values can stand only once. Inconclusive results are not listed. Entries that show only a call come without a potency. Where a structure was tested more than once in an assay, its records may differ in their call. Active and inactive are the calls of the source. The call rests on the fitted dose curve; in most records, active means well fitted curve in the direction sought with a large enough effect in the repeat runs; inconclusive means weak or mixed curves; inactive means no such curve, though single readings can be large; an effect the other way counts as inactive or inconclusive.
Further: nearly all actives have a fitted effect of over 50% in size.

Sequence of Voltage-gated inwardly rectifying potassium channel KCNH2 (Homo sapiens) (Q12809 whole entry, looked up): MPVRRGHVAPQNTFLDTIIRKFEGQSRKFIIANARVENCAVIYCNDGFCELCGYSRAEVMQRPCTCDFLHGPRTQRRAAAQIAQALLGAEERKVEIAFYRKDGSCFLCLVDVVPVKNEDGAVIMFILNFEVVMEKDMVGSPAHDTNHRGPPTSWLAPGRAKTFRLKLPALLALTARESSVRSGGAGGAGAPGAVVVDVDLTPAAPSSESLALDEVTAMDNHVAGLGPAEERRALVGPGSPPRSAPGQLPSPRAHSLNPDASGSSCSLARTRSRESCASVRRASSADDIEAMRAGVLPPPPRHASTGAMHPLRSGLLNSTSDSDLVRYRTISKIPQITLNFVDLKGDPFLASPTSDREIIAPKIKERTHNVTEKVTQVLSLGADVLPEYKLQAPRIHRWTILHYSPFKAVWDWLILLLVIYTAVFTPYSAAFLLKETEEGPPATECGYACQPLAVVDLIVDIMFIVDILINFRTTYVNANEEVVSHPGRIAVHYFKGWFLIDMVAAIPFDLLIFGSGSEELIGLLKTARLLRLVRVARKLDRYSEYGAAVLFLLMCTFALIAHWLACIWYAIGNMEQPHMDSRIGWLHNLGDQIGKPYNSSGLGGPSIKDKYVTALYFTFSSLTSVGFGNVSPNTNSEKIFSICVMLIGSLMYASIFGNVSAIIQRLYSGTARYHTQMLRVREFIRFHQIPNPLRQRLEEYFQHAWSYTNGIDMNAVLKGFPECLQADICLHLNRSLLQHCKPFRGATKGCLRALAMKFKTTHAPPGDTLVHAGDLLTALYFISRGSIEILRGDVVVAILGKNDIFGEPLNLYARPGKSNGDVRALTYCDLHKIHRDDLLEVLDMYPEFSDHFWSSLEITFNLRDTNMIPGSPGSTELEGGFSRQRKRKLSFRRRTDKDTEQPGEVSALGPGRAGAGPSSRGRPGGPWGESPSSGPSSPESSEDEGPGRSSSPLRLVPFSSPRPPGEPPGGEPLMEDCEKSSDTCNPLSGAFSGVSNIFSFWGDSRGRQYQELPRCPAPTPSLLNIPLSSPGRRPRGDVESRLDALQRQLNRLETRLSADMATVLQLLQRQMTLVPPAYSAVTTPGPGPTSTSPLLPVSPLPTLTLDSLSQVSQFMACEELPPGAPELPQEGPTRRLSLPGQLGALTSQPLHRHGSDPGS
Sequence of Cytochrome P450 3A4 (Homo sapiens) (P08684 whole entry, looked up): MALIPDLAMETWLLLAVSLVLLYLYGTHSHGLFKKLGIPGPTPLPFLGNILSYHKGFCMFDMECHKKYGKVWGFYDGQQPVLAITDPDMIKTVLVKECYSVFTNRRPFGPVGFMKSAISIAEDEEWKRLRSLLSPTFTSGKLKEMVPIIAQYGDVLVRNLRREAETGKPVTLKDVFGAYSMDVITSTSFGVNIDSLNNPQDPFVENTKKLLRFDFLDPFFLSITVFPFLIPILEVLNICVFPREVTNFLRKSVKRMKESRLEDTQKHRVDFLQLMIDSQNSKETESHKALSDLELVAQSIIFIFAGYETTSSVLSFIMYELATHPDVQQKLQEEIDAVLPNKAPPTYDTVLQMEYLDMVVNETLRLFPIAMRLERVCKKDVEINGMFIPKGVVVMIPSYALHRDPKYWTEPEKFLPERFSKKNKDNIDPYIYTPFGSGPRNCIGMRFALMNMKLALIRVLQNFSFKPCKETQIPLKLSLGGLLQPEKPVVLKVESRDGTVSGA

In the first experiment the target is Cytochrome P450 1A2 (Homo sapiens) (UniProt P05177). The experiment in a line: Cytochrome P450 Family 1 Subfamily A Member 2 (CYP1A2) small molecule antagonists: luciferase reporter qHTS assay (AID 1671199). Further: potency means the concentration at half of the fitted maximal effect. To be noted: P450-Glo CYP1A2 enzyme, luciferin luminescence, 1 h; series mostly up to 115 µM. The essentials: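 P450-Glo CYP1A2 enzyme–proluciferin substrate mix with compound 10 min at room temperature, then NADPH regeneration 1 h at room temperature. Luciferin detection reagent added, luminescence read after 20 min; furafylline positive control.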
Sequence of Cytochrome P450 1A2 (Homo sapiens) (P05177 whole entry, looked up): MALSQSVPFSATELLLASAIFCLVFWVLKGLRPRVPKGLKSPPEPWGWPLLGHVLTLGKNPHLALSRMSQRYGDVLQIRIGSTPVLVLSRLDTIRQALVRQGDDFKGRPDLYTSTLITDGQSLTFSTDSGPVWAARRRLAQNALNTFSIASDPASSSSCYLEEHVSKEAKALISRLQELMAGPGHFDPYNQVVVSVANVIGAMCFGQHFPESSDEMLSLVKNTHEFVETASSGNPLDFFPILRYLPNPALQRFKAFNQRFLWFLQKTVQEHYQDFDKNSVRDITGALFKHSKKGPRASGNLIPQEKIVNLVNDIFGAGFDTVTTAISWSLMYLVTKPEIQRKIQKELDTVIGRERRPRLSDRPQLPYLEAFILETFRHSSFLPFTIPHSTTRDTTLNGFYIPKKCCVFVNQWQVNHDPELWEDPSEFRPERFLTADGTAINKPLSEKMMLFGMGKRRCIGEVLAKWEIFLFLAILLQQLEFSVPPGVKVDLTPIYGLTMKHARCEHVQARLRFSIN
On the technique in general: Reporter assays use an easily measured gene product as a stand-in for the process of interest.
Turning to `C=CCOC(=O)c1ccccc1C(=O)OCC=C`, the Potency is 2.48 µM (active) and 3.56 µM (active).

`O=S(=O)(O)c1ccc2ccccc2c1`: the Potency result is “inactive”.

Regarding `CC(=O)OCC(=O)[C@@]12N=C(C)O[C@@H]1C[C@H]1[C@@H]3CCC4=CC(=O)C=C[C@]4(C)[C@H]3[C@@H](O)C[C@@]12C`, the Potency result is “inactive and 17.4 µM (active)”.

For the compound `C=CCNC(N)=S`, the Potency entry is “inactive”.

As to `C=C(C)C(=O)Nc1ccc(Cl)c(Cl)c1`, the Potency is 2.86 µM (active) and 5 µM (active).

As for `C=C(C)C(=O)O[C@H]1C[C@@H]2CC[C@@]1(C)C2(C)C`, the Potency result is “inactive”.

For `Fc1ccc(Br)cc1`, the Potency was 40.3 µM (active) and inactive.

Regarding `O=c1[nH]c(=O)n([C@H]2C[C@H](O)[C@@H](CO)O2)cc1Br`, the Potency was 40.6 µM (active) and inactive.

Consider `CC(=O)Nc1cccc(O)c1`, for which the Potency result was “inactive”.

Consider `CC(C)(C)[C@@H](O)[C@@H](Cc1ccc(Cl)cc1)n1cncn1`, for which the Potency entry is “inactive”.

As for `C/C=C1/CC2C=CC1C2` (stereo not given), the Potency entry was “inactive”.

As to `CCCCCCCCCCCCOCCO`, the Potency was 31.7 µM (active) and 34.7 µM (active).

On to `CCCCCOC(C)=O`, for which the Potency result was “inactive”.

With `O=C(CC(C(=O)OC1CCCCC1)S(=O)(=O)O)OC1CCCCC1` (stereo not given), the Potency entry was “inactive”.

For `CCCCC(CC)COC(=O)C(C#N)=C(c1ccccc1)c1ccccc1` (stereo not given), the Potency was 31.7 µM (active).

Consider `CC(=O)c1ccccc1`, for which the Potency is 32.9 µM (active).

Regarding `O=C(OCCOCCOC(=O)c1ccccc1)c1ccccc1`, the Potency was 5.01 µM (active) and 8.94 µM (active).

As for `O=c1[nH]nnc2ccccc12`, the Potency entry was “inactive”.

Turning to `CCCCCCOCCO`, the Potency result was “inactive”.

On to `O=C(O)c1cc(O)c(O)c(O)c1`, for which the Potency entry is “inactive”.

As to `CSCCC=O`, the Potency was 19 µM (active) and 4.48 µM (active).

Take `CCCCCC(N)=O`: the Potency entry is “inactive”.

For `OCCOCCOCCO`, the Potency entry is “inactive”.

Regarding `CCCCC(CC)COC(=O)CS` (stereo not given), the Potency was 64.1 µM (active) and inactive.

`CCCCCCCCCCCCc1ccccc1`: the Potency result was “inactive”.

On to `O=C(O)c1ccc2c(c1)C(=O)OC2=O`, for which the Potency entry was “inactive”.

The next experiment has as its target Voltage-gated inwardly rectifying potassium channel KCNH2 (Homo sapiens) (UniProt Q12809). The experiment in a line: Human Ether-a-go-go-Related Gene (hERG) channel small molecule antagonists: fluorescence cell-based qHTS assay (AID 1671200).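 Further: hERG-expressing U2OS cells given a thallium stimulus after FluxOR II dye loading.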 The settings on record: hERG-U2OS cells, FluxOR thallium flux fluorescence; series mostly up to 76.8 µM. The essentials:
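Kinetic two-minute fluorescence traces, sampled at 1 s, were collected following thallium stimulus of U2OS cells (1000 per well) that had been cultured overnight at 37 C and loaded with FluxOR II.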
A general note: Block of hERG is tested as a sign of cardiac risk.
For `C=CCOC(=O)c1ccccc1C(=O)OCC=C`, the outcome was inactive.

For the compound `O=S(=O)(O)c1ccc2ccccc2c1`, the compound was called inactive.

As for `CC1=CCC2CC1C2(C)C` (stereo not given), the compound was classed as inactive.

As for `C=CCNC(N)=S`, the call was inactive.

For `C=C(C)C(=O)Nc1ccc(Cl)c(Cl)c1`, the result was inactive.

As to `C=C(C)C(=O)O[C@H]1C[C@@H]2CC[C@@]1(C)C2(C)C`, the compound was called inactive.

Consider `O=c1[nH]c(=O)n([C@H]2CCCO2)cc1F`, for which the compound was classed as inactive.

With `CC(c1cc2ccccc2s1)N(O)C(N)=O` (stereo not given), the outcome was inactive.

`CC(=O)Nc1cccc(O)c1`: the result was inactive.

Consider `CC(C)(C)[C@@H](O)[C@@H](Cc1ccc(Cl)cc1)n1cncn1`, for which the compound was classed as inactive.

As for `C/C=C1/CC2C=CC1C2` (stereo not given), the call was inactive.

Turning to `C#C[C@]1(O)CC[C@H]2[C@@H]3CCC4=CC(=O)CC[C@@H]4[C@H]3CC[C@@]21C`, the compound was called inactive.

As for `C#CCN(C)Cc1ccccc1`, the outcome was inactive.

Take `O=C(CC(C(=O)OC1CCCCC1)S(=O)(=O)O)OC1CCCCC1` (stereo not given): the compound was called inactive.

In the case of `CCCCC(CC)COC(=O)C(C#N)=C(c1ccccc1)c1ccccc1` (stereo not given), the outcome was inactive.

Regarding `CC(=O)c1ccccc1`, the result was inactive.

Regarding `O=C(OCCOCCOC(=O)c1ccccc1)c1ccccc1`, the call was inactive.

For `O=C(O)[C@H](O)[C@@H](O)[C@H](O)[C@H](O)CO`, the result was inactive.

On to `OC[C@H]1O[C@@](CO)(O[C@H]2O[C@H](CO)[C@@H](O)[C@H](O)[C@H]2O)[C@@H](O)[C@@H]1O`, for which the outcome was inactive.

As for `OCCOCCOCCO`, the call was inactive.

In the case of `CCCCC(CC)COC(=O)CS` (stereo not given), the call was inactive.

In the case of `O=C(O)c1ccc2c(c1)C(=O)OC2=O`, the compound was called inactive.

The next experiment deals with Cytochrome P450 3A4 (Homo sapiens) (UniProt P08684). In words: Cytochrome P450 Family 3 Subfamily A Member 4 (CYP3A4) small molecule antagonists: luciferase reporter qHTS assay (AID 1671201). Further: potency means the concentration at half of the fitted maximal effect. To be noted: P450-Glo CYP3A4 enzyme, luciferin luminescence, 1 h; series mostly up to 115 µM. The essentials:
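Proluciferin-to-luciferin conversion by CYP3A4, NADPH-regenerated, 1 h RT; luminescence read as RLU. Ketoconazole as control.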
As for `C=CCOC(=O)c1ccccc1C(=O)OCC=C`, the Potency was 3.12 µM (active) and 6.33 µM (active).

On to `O=S(=O)(O)c1ccc2ccccc2c1`, for which the Potency entry was “inactive”.

Consider `CC(=O)OCC(=O)[C@@]12N=C(C)O[C@@H]1C[C@H]1[C@@H]3CCC4=CC(=O)C=C[C@]4(C)[C@H]3[C@@H](O)C[C@@]12C`, for which the Potency entry is “inactive”.

On to `CC1=CCC2CC1C2(C)C` (stereo not given), for which the Potency result was “inactive”.

For the compound `C=CCNC(N)=S`, the Potency result is “inactive”.

Consider `C=C(C)C(=O)Nc1ccc(Cl)c(Cl)c1`, for which the Potency result was “inactive”.

For the compound `C=C(C)C(=O)O[C@H]1C[C@@H]2CC[C@@]1(C)C2(C)C`, the Potency result was “inactive”.

On to `O=c1[nH]c(=O)n([C@H]2CCCO2)cc1F`, for which the Potency entry was “inactive”.

On to `Fc1ccc(Br)cc1`, for which the Potency result is “inactive”.

In the case of `CC(c1cc2ccccc2s1)N(O)C(N)=O` (stereo not given), the Potency was 20 µM (active).

For `O=c1[nH]c(=O)n([C@H]2C[C@H](O)[C@@H](CO)O2)cc1Br`, the Potency result was “inactive”.

For the compound `CC(=O)Nc1cccc(O)c1`, the Potency result is “inactive”.

`CC(C)(C)[C@@H](O)[C@@H](Cc1ccc(Cl)cc1)n1cncn1`: the Potency is 112 nM (active) and 200 nM (active).

Consider `C/C=C1/CC2C=CC1C2` (stereo not given), for which the Potency result is “inactive and 31.7 µM (active)”.

Regarding `C#CCN(C)Cc1ccccc1`, the Potency entry is “inactive”.

With `CCCCCCCCCCCCOCCO`, the Potency result is “inactive”.

Turning to `CCCCCOC(C)=O`, the Potency entry was “inactive”.

Turning to `O=C(CC(C(=O)OC1CCCCC1)S(=O)(=O)O)OC1CCCCC1` (stereo not given), the Potency entry is “inactive”.

On to `CC(=O)c1ccccc1`, for which the Potency result was “inactive”.

Turning to `O=C(OCCOCCOC(=O)c1ccccc1)c1ccccc1`, the Potency entry is “inactive”.

For `CC(=O)Nc1ccccc1`, the Potency result was “inactive”.

Regarding `O=c1[nH]nnc2ccccc12`, the Potency result was “inactive”.

`O=C(O)[C@H](O)[C@@H](O)[C@H](O)[C@H](O)CO`: the Potency entry is “inactive”.

With `CCCCCCOCCO`, the Potency entry is “inactive”.

For `O=C(O)c1cc(O)c(O)c(O)c1`, the Potency result was “inactive”.

Turning to `CSCCC=O`, the Potency entry was “inactive”.

Take `CCCCCC(N)=O`: the Potency entry is “inactive”.

Consider `OC[C@H]1O[C@@](CO)(O[C@H]2O[C@H](CO)[C@@H](O)[C@H](O)[C@H]2O)[C@@H](O)[C@@H]1O`, for which the Potency result was “inactive”.

`OCCOCCOCCO`: the Potency result was “inactive”.

Regarding `CCCCC(CC)COC(=O)CS` (stereo not given), the Potency is 40.4 µM (active).

Turning to `CCCCCCCCCCCCc1ccccc1`, the Potency entry was “inactive”.

As to `O=C(O)c1ccc2c(c1)C(=O)OC2=O`, the Potency result was “inactive”.
